High-throughput results: PubChem BioAssay, National Center for Advancing Translational Sciences (NCATS)
AID inhibitor = Primary qHTS assay for inhibitors of Activation Induced Cytidine Deaminase (AID): AID signal. Single-stranded DNA cytosine deaminase (Homo sapiens), Q9GZX7. AID deamination FRET fluorescence, UDG-coupled, 4 h. Potency, µM (doses to about 115 µM), usual class: inhibitors. 91,000 tested, 0.32% active; further: nearly all actives have a fitted effect of over 25% in size
Target sequence (Q9GZX7 whole entry, looked up): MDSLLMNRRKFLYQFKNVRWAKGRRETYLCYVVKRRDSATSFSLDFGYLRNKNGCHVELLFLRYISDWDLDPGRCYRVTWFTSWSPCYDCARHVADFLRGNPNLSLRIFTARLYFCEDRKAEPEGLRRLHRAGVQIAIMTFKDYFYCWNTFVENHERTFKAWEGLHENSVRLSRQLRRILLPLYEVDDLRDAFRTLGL
UDG counterscr = Primary qHTS assay for inhibitors of Activation Induced Cytidine Deaminase (AID): UDG Counterscreen signal; FRET deamination/UDG coupled assay, UDG read, 4 h; Potency, µM (doses to about 115 µM), without a hit: top-dose activity change, negative = inhibition, usual class: inhibitors; 91,000 tested, 0.14% active; AID 1347430, 2020; further: nearly all actives have a fitted effect of over 65% in size
An asterisk follows results filed as active; i = inactive; ? = inconclusive; ! = not confirmed by another sample; [ ] = dose if it differs, or a comment. An excerpt weighted towards active compounds, which were near 0.47% of everything screened. The call rests on the fitted dose curve; in most records, active means well fitted curve in the direction sought with a large enough effect; inconclusive means small, poorly fitted or top-dose-only effect, or another doubt; inactive means no such curve, though single readings can be large; an effect the other way counts as inactive or inconclusive. On the % scale 0 is the no-effect control and ±100 the full control effect; potency means the concentration at half of the fitted maximal effect.

SMILES	AID inhibitor	UDG counterscr
O=C(Nc1nonc1-c1ccc2c(c1)CCCC2)c1cc(=O)c2ccc(Br)cc2o1	20µM*	16%
Cn1c(SCc2ccc(F)cc2)nc2ccc(C(=O)NCc3ccc(F)cc3)cc21	28µM*	1%
Cc1ccc(-n2c(SCc3nc(-c4ccc(Cl)cc4)no3)nnc2-c2ccncc2)cc1	35µM*	?
COc1ccc(OCCn2c(C3CC(=O)N(c4ccc(F)cc4)C3)nc3ccccc32)cc1 (stereo unspecified)	?	-26%
Clc1cccc(CSc2cccc3cccnc23)c1	25µM*	-3%
N#C/C(=C\c1ccc2cccnc2c1)c1nc2ccccc2[nH]1	i	11%
O=C1c2ccccc2C(=O)c2c(NCCc3ccc(O)cc3)ccc(NCCc3ccc(O)cc3)c21	?	-27%
COc1ccc2c(c1)CCc1sc(NC(=O)c3cccc(Br)c3)nc1-2	i	2%
Cc1nc(-c2ccc(F)cc2)sc1CCNC(=O)c1ccccc1	i	5%
Cc1ccccc1C1/C(=C(\O)c2ccccc2F)C(=O)C(=O)N1c1ccc(CC(=O)O)cc1 (stereo unspecified)	i	3%
CC(NC(=O)c1ccc(-c2ccco2)cc1)c1ccccc1 (stereo unspecified)	i	-4%
CCc1nn2c(=O)cc(COC(=O)c3ccc(NC(=O)C4CCCCC4)cc3)nc2s1	i	2%
COc1cc(OC)c(N(C)C(=O)c2nn(C)c3c2CSc2ccccc2-3)cc1Cl	45µM*	-17%[57.5 µM]
CCOc1ccc(NC(=O)CSc2nc(-c3ccc(OC)cc3)nc3c2Cc2c(CO)cnc(C)c2O3)cc1	i	2%
O=C(Nc1cccc(C(=O)Nc2ccc(S(=O)(=O)O)c3cc(S(=O)(=O)O)cc(S(=O)(=O)O)c23)c1)Nc1cccc(C(=O)Nc2ccc(S(=O)(=O)O)c3cc(S(=O)(=O)O)cc(S(=O)(=O)O)c23)c1	50µM*	-8%
COc1cc(NC(=O)COCc2cc(-c3ccc4c(c3)OCO4)on2)cc(OC)c1	i	?
CCOc1ccc(-c2noc(CSc3nnc(-c4ccccc4)n3-c3ccccc3)n2)cc1	i	-1%
COc1ccc(-c2nn(C)c3sc(C(=O)N4CCN(c5cccc(Cl)c5)CC4)cc23)cc1OC	79µM*	?
CC(=O)c1ccc(N2CCN(C(=O)C3CCN(S(=O)(=O)c4c(C)noc4/C=C/c4ccc(C)cc4)CC3)CC2)cc1	i	1%
Cc1ccc(-c2noc(CSc3nnc(C)n3-c3ccc(C)cc3)n2)cc1	?	-21%
CSCc1ccc(C(=O)Nc2ccc(C(F)(F)F)cc2)cc1	i	1%
CNc1oc(-c2ccccc2F)nc1S(=O)(=O)c1ccc2c(c1)OCCO2	i	79µM*
COc1ccc2c(c1)CC/C(=C\c1ccc(Br)o1)C2=O	i	-11%
Cc1nc(SC2=CS(=O)(=O)c3ccccc32)oc1C	i	-4%
CSc1ccc(/C=N/Nc2cccc(Cl)c2)cc1	i	-6%
SMILES	AID inhibitor	UDG counterscr
Cc1ccc(CNC(=O)C2CCCN(c3nc4ccccc4n4cccc34)C2)cc1 (stereo unspecified)	79µM*	-9%[57.5 µM]
COc1ccc(CCNC(=O)Cn2c(=O)c3cccn3c3ccccc32)cc1OC	i	0%[57.5 µM]
COc1ccc(-c2nn(C)c3sc(C(=O)N4CCN(c5ccccc5F)CC4)cc23)cc1OC	?	89µM*
O=C(NCCc1ccc(Cl)cc1)c1cc2ccccc2oc1=O	i	-2%
COc1ccc(N2CCN(C(=O)Cn3ncc4c3-c3cc(C)ccc3OC4)CC2)cc1	i	-16%
CCNCc1ccc(-c2ccc(C(F)(F)F)cc2)o1	i	8%
CCOC(=O)c1cccc(Nc2nc(C(=O)OCC)nc3ccccc23)c1	i	7%
CC(C)(C)c1ccc(C2Sc3ccccc3NC3=C2C(=O)c2ccccc23)cc1 (stereo unspecified)	i	89µM*
C[Si](C)(C)CN1CCN(CC(=O)Nc2ccccc2Cl)CC1	i	0%
CCN(CC)C(=O)c1sc2c(c1C)c(=O)n(-c1ccc(C)c(C)c1)c(=O)n2Cc1cc(=O)n2ccccc2n1	i	-12%
Cc1cccc(NC(=S)NC2CCCC(C)C2C)c1 (stereo unspecified)	i	-8%
Cc1ccc(N(Cc2cccs2)C(=O)COc2cccc(C)c2)cc1	?	1%
Cc1ccc(-n2ncc(C(=O)NCCc3ccccc3)c2C2CCN(C(=O)OC(C)(C)C)CC2)c(C)c1	25µM*	-21%
CCn1cc(C(=O)NCCc2ccccc2)c(=O)c2cc(S(=O)(=O)N3CCc4ccccc4C3)ccc21	?	-14%
O=c1oc(-c2ccncc2)cc2ccccc12	i	0%
Cc1ccc2nc(Cl)c3cc(C(=O)N4CCCC(C)C4)sc3c2c1 (stereo unspecified)	40µM*	-24%
O=C(N/N=C/c1ccccc1)C1CC1c1ccccc1 (stereo unspecified)	i	2%
CCOC(=O)c1sc(Nc2ccccc2)nc1C(F)(F)F	i	-8%
COc1ccc(OC)c(C2C(C(=O)Nc3ccccc3OC)=C(C)Nc3c(C(=O)Nc4ccc(F)cc4)cnn32)c1 (stereo unspecified)	18µM*	-15%
COc1ccccc1C(=O)Nc1nc2nc(C)c(Cc3ccccc3)c(=O)n2[nH]1	35µM*	-1%
O=Cc1ccc(OCc2ccccc2Cl)cc1	i	-6%
Cc1ccc(S(=O)(=O)N2CCn3cccc3C2c2ccccc2)cc1 (stereo unspecified)	i	89µM*
COc1ccc(CNC(=O)c2ccc(-c3nc(CS(=O)c4ccc(C)cc4)c(C)o3)cc2)cc1 (stereo unspecified)	?	89µM*
Cc1ccccc1-c1noc(CSc2nnc(-c3ccncc3)n2-c2ccc(F)cc2)n1	i	?
Cc1ccc(OCCn2c(C3CC(=O)N(Cc4ccc(F)cc4)C3)nc3ccccc32)c(C)c1 (stereo unspecified)	35µM*	?
SMILES	AID inhibitor	UDG counterscr
CCC(C)(C)C1CCC(NC(=O)c2cccnc2Cl)CC1 (stereo unspecified)	i	-4%
CCc1cccc(C)c1Nc1c(-c2cccs2)nc2ncccn12	?	6%
CCCOc1c(/C=N/O)cccc1OC	i	4%
Cc1ccc(CN(Cc2ccco2)C(=O)COc2cccc(C)c2C)o1	40µM*	-8%[57.5 µM]
CC(O)c1ccc(-c2ccc(CNc3nnnn3C)o2)cc1 (stereo unspecified)	i	-8%
COc1cc(NC(=O)CSc2nc(-c3ccc(C)cc3)nc3c2Cc2ccccc2O3)cc(OC)c1	i	-17%
CC(C)CN1CCC(CN2CCOCC2)CC1	i	3%
CN1CCN(CCNC(=O)c2cnn(-c3cccc(Cl)c3)c2C2CCN(C(=O)OC(C)(C)C)CC2)CC1	i	-16%
CCOc1cc(CNc2ccc(O)cc2)cc(Br)c1OCc1ccccc1	i	-13%
CCCc1cc(NCc2ccccn2)n2ncc(-c3ccccc3)c2n1	i	-4%
Cc1cccc(C)c1Nc1c(-c2ccc(Cl)s2)nc2ncccn12	45µM*	?
O=C(NC1CCCC1)c1cc(-c2ccncc2)nc2c(Cl)cccc12	i	-9%
COc1ccccc1Cc1nc2ccccc2nc1SCC(=O)N1CCc2ccccc21	i	0%
CCOc1ccc2c(=O)c(Oc3cccc(OC)c3)c(C)oc2c1	i	-6%
Cc1ccc(C(C)NC(=O)Nc2ccc(Cl)cc2F)c(C)c1 (stereo unspecified)	14µM*	1%
N#CC1=C(N)OC(c2ccccc2)=C(C(=O)c2ccccc2)C1c1ccccc1 (stereo unspecified)	i	1%
CCCNC(=O)c1cnn2c(C)c(Cc3c(C)cc(C)cc3C)c(C)nc12	40µM*	-10%
c1ccc(CCNc2nc(Nc3ccccc3)c3nccnc3n2)cc1	i	-4%
